Several values for one entry are separate records, joined by “and”; a condition that tells them apart may be missing. Identical values can stand only once. The panel holds about 83,000 compounds, 20% with a hit somewhere; the sample as a whole holds those more often.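 For each line, cells grew in 96-well plates with the test compound present at a single concentration for 48 hours.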 The source holds several records for some structures; these can differ, active in one and inactive in another. Activity calls are given as the source filed them.
Key:
Assay in all cases: NCI-60 one-dose screen, 48 h (100 = growth as untreated, 0 = no growth, -100 = all killed)
Conditions in all cases: 10 µM
[1] = system: DU-145 prostate
[2] = system: K-562 leukemia
[3] = system: MALME-3M melanoma
[4] = system: MDA-MB-231 breast
[5] = system: RXF 393 renal
[6] = system: SF-268 CNS
[7] = system: SF-295 CNS
[8] = system: SF-539 CNS
[9] = system: UACC-257 melanoma
[10] = system: M14 melanoma
[11] = system: HCT-15 colon
[12] = system: HT29 colon
[13] = system: SNB-75 CNS
[14] = system: SNB-19 CNS
[15] = system: U251 CNS
[16] = system: PC-3 prostate
Procedure: Growth inhibition of the PC-3 human tumor cell line is measured as a screen for anti-cancer activity. Cells are grown in 96 well plates and exposed to the test compound for 48 hours. Compounds are tested at a single concentration, which is 10^-5 M for most compounds. The reported endpoint is percent growth (GI% or GIPRCNT), where numbers from 0 - 100% represent growth inhibition, and numbers from -100% - 0 represent cell death. For example, a value of 40 represents 60% growth inhibition. A value of 0 means no net growth occurred over the course of the experiment. A value of -40 indicates 40% of cells at the beginning of the experiment died by the end of the experiment. A value of -100 means all cells are dead at the end of the experiment.
NCI-60 Human Tumor Cell Lines Screen was performed using the standard one-dose NCI protocol, which is described in more detail at https://dtp.cancer.gov/discovery_development/nci-60/default.htm.
Compounds with GIPRCNT values below 10 were considered active. Activity score was based on GIPRCNT using the following formula: […]
Score is 0 for GIPRCNT values of 100 or above, 50 for GIPRCNT values of 0, and 100 for GIPRCNT values of -100.

[17] = system: SK-MEL-5 melanoma
[18] = system: LOX IMVI melanoma
[19] = system: SK-MEL-28 melanoma
[20] = system: SK-MEL-2 melanoma

Measured: growth

CN(C)CCOC1(Cc2ccc(Cl)cc2Cl)CCC(C(C)(C)C)CC1 (stereo not given)
10.2% (inactive) and -63.9% (active): [17]
15.5% (inactive) and -25.9% (active): [14]
active: [2] -37.2% and -48.5% | [3] -48.2% and -65.3% | [4] 7.18% and -26.3% | [7] -44% and -69.9% | [9] -33.6% and 2.54% | [10] -34.4% and -59.1% | [11] -11.2% and -80.3% | [12] -37.7% and -58.6% | [15] -95.2% and -100% | [18] -100% | [19] -58.7% and -50%
22.7% (inactive) and 7.69% (active): [1]
30.2% (inactive) and -32.5% (active): [5]
inactive: [6] 46.1% and 34.9% | [8] 39.7% and 46.6% | [13] 47.1% and 44.2% | [16] 40.8% and 35.7% | [20] 94.8% and 54.6%

Cc1cc(N(CCOS(C)(=O)=O)CCOS(C)(=O)=O)ccc1C=Nc1ccc(-c2nc(Cc3ccccc3)sc2C)cc1
active: [9] 6.01% | [13] -1.26%
inactive: [1] 11.8% | [2] 21.7% | [3] 58% | [4] 77.2% | [5] 45.9% | [6] 39.4% | [7] 12.6% | [8] 15% | [10] 25.8% | [11] 55% | [12] 46.2% | [14] 39.5% | [15] 43.2% | [16] 55% | [17] 45.2% | [18] 34.9% | [20] 86.3%

COc1ccc(C(=O)C(CN(C)C)CN(C)C)cc1
inactive: [1] 56.9% | [4] 104% | [5] 63.9% | [6] 96.5% | [7] 102% | [8] 96.3% | [9] 73.1% | [10] 52% | [11] 46.6% | [13] 76.4% | [14] 103% | [15] 102% | [16] 89.6% | [17] 101% | [18] 82.4% | [19] 83.1% | [20] 149%
active: [2] -19.4% | [3] -70.7% | [12] -77.3%

CC1=CC(=C(c2ccc(N)cc2)c2ccc(N)cc2)C=CC1=N
-27.7% (active) and 41.7% (inactive): [20]
-1.98% (active) and 23.7% (inactive): [13]
8.88% (active) and 16.1% (inactive): [8]
-12.8% (active) and 62.6% (inactive): [5]
inactive: [1] 18.6% and 38.3% | [2] 21.1% and 24.5% | [6] 26.1% and 29% | [10] 27.4% | [11] 53.9% and 73.4% | [14] 17.9% and 21.6% | [15] 17.4% and 10.6% | [19] 28.8% and 45.9%
9.47% (active) and 18.5% (inactive): [16]
0.759% (active) and 56.2% (inactive): [3]
6.87% (active) and 21.8% (inactive): [4]
active: [7] -7.28% | [9] -6.06% and 8.33% | [17] -37.3% and -25.8%
6.75% (active) and 10.4% (inactive): [12]
7.6% (active) and 22.4% (inactive): [18]

C=C1C(=O)OC2CC1C(OC(C)=O)C/C(C)=C/CC/C(C)=C\CCC2(C)O (stereo not given)
inactive: [3] 18.6% | [4] 20.3% | [5] 13.1% | [6] 27.1% | [7] 106% | [8] 11.2% | [9] 58.2% | [10] 16.4% | [13] 19.8% | [14] 51.6% | [15] 33.3% | [16] 18.3% | [17] 55.8% | [20] 41.5%
active: [1] -5% | [2] -40% | [11] -80.1% | [12] -45.1% | [18] 6.22%

O=[N+]([O-])c1cc[n+]([O-])cc1
inactive: [1] 120% | [2] 117% | [3] 101% | [4] 95.9% | [5] 114% | [6] 107% | [7] 101% | [8] 122% | [9] 76.5% | [10] 113% | [11] 112% | [12] 105% | [14] 88.5% | [15] 111% | [16] 101% | [17] 95% | [18] 96.3% | [19] 115% | [20] 110%

C#CCN(Cc1ccc2nc(N)[nH]c(=O)c2c1)c1ccc(C(=O)NC(CCC(=O)O)C(=O)O)cc1 (stereo not given)
active: [8] 0.195%
inactive: [1] 48.6% | [2] 58.9% | [3] 86.8% | [5] 72.9% | [6] 70.4% | [7] 99.5% | [9] 92.1% | [10] 44.7% | [11] 65.5% | [12] 62.5% | [13] 86.5% | [15] 89.2% | [16] 64.6% | [17] 100% | [18] 16% | [19] 95.2% | [20] 143%

Cc1ccc(Sc2ccccc2N)cc1
active: [1] 6.34%
inactive: [2] 108% | [3] 116% | [4] 102% | [5] 67.4% | [6] 98.1% | [7] 88.8% | [8] 114% | [9] 98.5% | [10] 99.5% | [11] 21.2% | [12] 26.1% | [13] 122% | [14] 95.6% | [15] 84.3% | [16] 74.4% | [17] 91.8% | [18] 76.1% | [19] 118% | [20] 15.9%

From PubChem BioAssay (NCI)
